Hit rate of the full screen: of about 59,000 compounds, about 6,200 (11%) were called active. Another 9% or so got no clear call; they are omitted. This is one part of a sample in which actives are shown more often than they occur. Cut-off read from the data, not from the text of the source: active = max dye-equivalent concentration above about 10 nM; inconclusive = mostly about 1.1 nM to 9.6 nM; inactive = weaker than that.

Our source for the max dye-equivalent concentration values is PubChem BioAssay AID589 (National Center for Advancing Translational Sciences (NCATS), 2007).

This experiment in a line: qHTS Assay for Spectroscopic Profiling in 4-MU Spectral Region. The following applies: compound autofluorescence, 340/450 nm, 4-MU equivalents; active compounds read high. The method in brief:
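Intrinsic fluorescence at 340/450 nm (ex/em) was read after 15 min at room temperature in pH 8.0, 100 mM Tris. Each compound concentration expressed as 4-MU-equivalent concentration from a six-point 4-MU standard series on each plate.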
Background: Quantitative high-throughput screening tests each substance at several concentrations.
For the compound `Cc1cccc(Cn2c(SCCO)nc3c2c(=O)n(C)c(=O)n3C)c1`, the max dye-equivalent concentration entry is “inactive”.

In the case of `CC(c1nnc(SCC(=O)Nc2sccc2C#N)n1-c1ccc(Cl)cc1)N(C)C` (stereo unspecified), the max dye-equivalent concentration result is “inactive”.

Turning to `CN1c2ccccc2-c2nc3ccccc3n2C1c1ccco1` (stereo unspecified), the max dye-equivalent concentration was 2800 nM (active).

For `CCc1cc(=O)oc2cc(C)cc(OC(C)C(=O)O)c12` (stereo unspecified), the max dye-equivalent concentration is 82 nM (active).

Regarding `O=C1CCCc2c1[nH]c1ccc(Br)cc21`, the max dye-equivalent concentration entry was “inactive”.

As to `COc1ccccc1CNC(=O)CCn1c(=O)sc2ccccc21`, the max dye-equivalent concentration entry is “inactive”.

Turning to `Cc1cc(C)c2nc(N3CCCC3)c(C#N)cc2c1`, the max dye-equivalent concentration is 130 nM (active).

In the case of `CCOc1ccc2[nH]c(=O)c(C(c3nnnn3CCOC)N3CCOCC3)cc2c1` (stereo unspecified), the max dye-equivalent concentration is 720 nM (active).

With `CCOc1cc(NC(=O)c2ccco2)c(OCC)cc1NC(=O)COc1ccccc1`, the max dye-equivalent concentration is 85 nM (active).

Consider `CCOC(=O)N1CCN(C(=O)c2cc3c(ccc4ccccc43)oc2=O)CC1`, for which the max dye-equivalent concentration is 1500 nM (active).

For the compound `COc1ccc(OC)c(CNC(=O)C2CCCN(c3nc4ccccc4o3)C2)c1` (stereo unspecified), the max dye-equivalent concentration result was “inactive”.

In the case of `O=C(NC(=O)c1ccc(Cl)c(Cl)c1)OC1CCS(=O)(=O)C1` (stereo unspecified), the max dye-equivalent concentration entry is “inactive”.

On to `COc1ccc(NC(=O)N2CC3(CCN(C(=O)c4cccn4C)CC3)C2)cc1`, for which the max dye-equivalent concentration result was “inactive”.

For the compound `O/N=C(\c1ccc2c(c1)OCCO2)C1CCCCC1`, the max dye-equivalent concentration result was “inactive”.

In the case of `COc1ccc(S(=O)(=O)Nc2c(C)n(C)n(-c3ccccc3)c2=O)cc1`, the max dye-equivalent concentration entry is “inactive”.

Take `COc1ccc(S(=O)(=O)N2CCN(c3ncnc4c(-c5ccccc5)nsc34)CC2)cc1`: the max dye-equivalent concentration was 88 nM (active).

`Cc1nnc(NC2=NCCCCC2)o1`: the max dye-equivalent concentration result was “inactive”.

Take `CCc1nc(N2CCN(c3nc(C)cc(C)n3)CC2)c2oc3ccccc3c2n1`: the max dye-equivalent concentration entry is “inactive”.

On to `O=C(NCc1ccccn1)c1cnc2sccn2c1=O`, for which the max dye-equivalent concentration result is “inactive”.

Consider `CC(=O)O[C@]1(C(C)=O)CC[C@@H]2[C@@H]3C=C(C)C4=CC(=O)CC[C@@]4(C)[C@H]3CC[C@]21C`, for which the max dye-equivalent concentration result was “inactive”.

On to `c1ccc(-c2nnc3n2NC(c2ccc4c(c2)OCO4)S3)cc1` (stereo unspecified), for which the max dye-equivalent concentration result was “inactive”.

Regarding `CCCCC(CCC(=O)Nc1ccc(C(=O)OCC)cc1)C(=O)O` (stereo unspecified), the max dye-equivalent concentration entry was “inactive”.

For the compound `CCOc1ccccc1C(=O)NCCCn1ccnc1`, the max dye-equivalent concentration result was “inactive”.

Consider `O=C(CSc1nnc(-c2ccccc2)o1)N1CCOCC1`, for which the max dye-equivalent concentration result was “inactive”.

Take `CCOC(=O)c1oc2ccccc2c1NC(=O)c1cccs1`: the max dye-equivalent concentration is 18 nM (active).

In the case of `N#Cc1cccc(NC(=O)CCC2CCCC2)c1`, the max dye-equivalent concentration entry is “inactive”.

For the compound `O=C(Nc1nn(Cc2ccccc2F)cc1Br)c1cccs1`, the max dye-equivalent concentration result was “inactive”.

`COC(=O)COc1ccc(S(=O)(=O)Nc2ccc(NC(C)=O)cc2)cc1`: the max dye-equivalent concentration result was “inactive”.

`CCCCCOC(=O)NCCOC(=O)Nc1ccc(C(=O)OCC)cc1`: the max dye-equivalent concentration entry was “inactive”.

In the case of `COc1ccc(-n2ncc3c(N4CCCc5ccccc54)ncnc32)cc1`, the max dye-equivalent concentration was 39 nM (active).

Consider `CNc1ncnc2ccc(-c3cccc(NS(C)(=O)=O)c3)cc12`, for which the max dye-equivalent concentration result was “inactive”.

Take `CCOCC(=O)Nc1sc2c(c1C(=O)OCC)CCCC2`: the max dye-equivalent concentration result was “inactive”.

As to `CCOc1cc(S(=O)(=O)NC2CC(C)(C)NC(C)(C)C2)ccc1F`, the max dye-equivalent concentration result is “inactive”.

As to `NC(=NC(=O)c1ccccc1)C1=C(O)CCC1=O`, the max dye-equivalent concentration result is “inactive”.

For the compound `c1ccc(-c2cc(-c3nnc4sc(-c5ccccn5)nn34)[nH]n2)cc1`, the max dye-equivalent concentration result was “inactive”.

Consider `COc1cc(Cl)cc(C2NC(=O)NC(C)=C2C(=O)NCc2ccccc2)c1O` (stereo unspecified), for which the max dye-equivalent concentration entry was “inactive”.

On to `CC(=O)c1cnc(Nc2nc(C)c3cc(C)ccc3n2)nc1C`, for which the max dye-equivalent concentration result was “inactive”.

`CCc1cc2c(=O)c(-c3ccon3)c(N)oc2cc1OC`: the max dye-equivalent concentration result is “inactive”.

On to `O=C1CSC(=O)N1CCOCCN1C(=O)CSC1=O`, for which the max dye-equivalent concentration entry is “inactive”.

As to `CC1Cc2ccccc2N1C(=O)Cn1cnc2ccccc2c1=O` (stereo unspecified), the max dye-equivalent concentration entry is “inactive”.

Turning to `Cc1nc2ccc(NC(=O)N3CCC(c4ccccc4)C3)cc2nc1C` (stereo unspecified), the max dye-equivalent concentration is 550 nM (active).

For `Cn1c(=O)n(CCc2ccccc2)c(=O)c2c1nc1n2CCCN1c1ccccc1`, the max dye-equivalent concentration entry was “inactive”.

As for `Cc1cc(Cl)c(S(=O)(=O)NCCC(=O)O)cc1OCC(N)=O`, the max dye-equivalent concentration entry is “inactive”.

Consider `Oc1c(C(c2ccccn2)N2CCOCC2)ccc2cccnc12` (stereo unspecified), for which the max dye-equivalent concentration entry is “inactive”.

`O=C(O)CN1C(=O)CC(Cc2ccccc2)C1=O` (stereo unspecified): the max dye-equivalent concentration result is “inactive”.

As to `Cc1ccc(-n2ncc3c(N4CCN(c5ccc(F)cc5)CC4)ncnc32)c(C)c1`, the max dye-equivalent concentration result was “inactive”.

As for `COc1cc(C2C(C(=O)c3ccc(C)o3)=C(O)C(=O)N2Cc2cccnc2)ccc1O` (stereo unspecified), the max dye-equivalent concentration entry is “inactive”.

For `CC(C)COC(=O)c1ccc(NC(=O)C2C3C=CC(C3)C2C(=O)O)cc1` (stereo unspecified), the max dye-equivalent concentration entry was “inactive”.

In the case of `CCOC(=O)c1cc2n(c1N)-c1ccccc1C2=O`, the max dye-equivalent concentration entry is “inactive”.

As to `O=C(c1cccs1)N1CCC(c2nc3ccccc3s2)CC1`, the max dye-equivalent concentration entry was “inactive”.

On to `COC(=O)Cn1cc(C(=O)c2cccs2)c2ccccc21`, for which the max dye-equivalent concentration entry was “inactive”.

With `Cc1ccc(CNC(=O)C2CC(=O)N(C3CCCCCCC3)C2)cc1` (stereo unspecified), the max dye-equivalent concentration result was “inactive”.

Regarding `CCN(CC)S(=O)(=O)c1cc(C(=O)Nc2ccccn2)ccc1C`, the max dye-equivalent concentration entry was “inactive”.

On to `CC1(C)CC(=O)C=C(NCCCN2CCCC2=O)C1`, for which the max dye-equivalent concentration result is “inactive”.

For `O=C(O)c1nn(-c2ccc(Cl)cc2)c2c1C(=O)c1ccccc1C2=O`, the max dye-equivalent concentration entry is “inactive”.

With `COc1cccc(N2CC(C(=O)Nc3c(C)cccc3C)CC2=O)c1` (stereo unspecified), the max dye-equivalent concentration was 20 nM (active).
